From PubChem BioAssay (NCATS) come the findings set out here.

Assay [1] in a line: qHTS for Inhibitors of the Functional Ribonucleoprotein Complex (vRNP) of Lassa (LASV) Arenavirus: Viability assay - alamar blue signal for LASV Primary Screen (AID 1347083; calls by dose curve; tested in HEK293 reporter line; note: nearly all actives have a fitted effect of over 80% in size; note: potency is the fitted concentration of half-maximal effect). For orientation: In qHTS, concentration-response curves come from the screen itself.
Assay [2] can be described thus: qHTS for Inhibitors of the Functional Ribonucleoprotein Complex (vRNP) of Lymphocytic Choriomeningitis Arenaviruses (LCMV): Viability assay - alamar blue signal for LCMV Primary Screen (AID 1347085; calls by dose curve; tested in HEK293 reporter line; note: nearly all actives have a fitted effect of over 80% in size; note: potency is the fitted concentration of half-maximal effect).
Assay [3] deals with Nucleoprotein (Lymphocytic choriomeningitis virus (strain Armstrong)) (UniProt P09992). Put plainly: qHTS for Inhibitors of the Functional Ribonucleoprotein Complex (vRNP) of Lymphocytic Choriomeningitis Arenaviruses (LCMV): LCMV Primary Screen - GLuc reporter signal (AID 1347086). Note: nearly all actives have a fitted effect of over 70% in size. Note: potency is the fitted concentration of half-maximal effect.
Assay [4] can be described thus: qHTS for Inhibitors of the Functional Ribonucleoprotein Complex (vRNP) of Lassa (LASV) Arenavirus: LASV Primary Screen - GLuc reporter signal (AID 1347082; calls by dose curve; tested in HEK293 reporter line; note: series mostly up to about 57 µM; nearly all actives have a fitted effect of over 60% in size).
The nature of assay [5]: qHTS of pediatric cancer cell lines to identify multiple opportunities for drug repurposing: Primary screen for TC32 cells (AID 1347089; active = well fitted cell-killing curve with a large enough effect; note: nearly all actives have a fitted effect of over 60% in size). Summed up:
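Luminescent ATP read-out (CellTiter-Glo) of metabolically active TC32 cells after 48 h exposure. Concentration-response curves came from 11-point (MIPE, 0.78 nM–46 µM) or 8-point (NPC, 0.59 nM–46 µM) primary titrations; follow-up used 11 points.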

Assay [6] in a line: qHTS of pediatric cancer cell lines to identify multiple opportunities for drug repurposing: Primary screen for DAOY cells (AID 1347090; active = well fitted cell-killing curve with a large enough effect; note: nearly all actives have a fitted effect of over 55% in size; note: potency is the fitted concentration of half-maximal effect). Summed up: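 Eight- or eleven-point concentration series, 48 h treatment at 37 degrees C in growth media; readout CellTiter-Glo luminescence. Potency and efficacy were taken from the concentration-response curves.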

SMILES strings stand for the structures. “And” between values parts separate entries of the source, which are not always exact repeats. Equal values may be shown once. Results filed as inconclusive are left out. The source made the active and inactive calls. Unless noted, calls come from the whole dose curve.

Sequence of Nucleoprotein (Lymphocytic choriomeningitis virus (strain Armstrong)) (P09992 whole entry, looked up): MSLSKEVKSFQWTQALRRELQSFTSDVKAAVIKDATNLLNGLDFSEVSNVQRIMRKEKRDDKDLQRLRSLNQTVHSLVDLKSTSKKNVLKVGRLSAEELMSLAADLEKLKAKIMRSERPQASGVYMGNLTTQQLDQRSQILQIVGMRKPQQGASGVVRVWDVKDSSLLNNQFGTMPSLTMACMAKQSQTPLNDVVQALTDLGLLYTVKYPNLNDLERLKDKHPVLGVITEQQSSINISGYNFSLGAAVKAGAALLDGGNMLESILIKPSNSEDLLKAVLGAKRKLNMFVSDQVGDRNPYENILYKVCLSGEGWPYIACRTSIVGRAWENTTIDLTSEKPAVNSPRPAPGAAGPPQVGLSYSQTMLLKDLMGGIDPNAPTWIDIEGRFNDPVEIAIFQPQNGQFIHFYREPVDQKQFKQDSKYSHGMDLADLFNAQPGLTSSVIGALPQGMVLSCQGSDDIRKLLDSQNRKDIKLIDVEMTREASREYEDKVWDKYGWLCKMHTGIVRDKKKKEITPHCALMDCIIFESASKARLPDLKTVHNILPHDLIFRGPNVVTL

Regarding `O=C1Cc2cc(CCN3CCN(c4nsc5ccccc45)CC3)c(Cl)cc2N1`, the Potency result in assay [1], in assay [2] and in assay [3] was “inactive” in each case.
On to `COc1cc(Nc2c(C#N)cnc3cc(OCCCN4CCN(C)CC4)c(OC)cc23)c(Cl)cc1Cl`, for which the Potency in assay [1] was 1.09 µM (active). In addition, the Potency result in assay [3] was “inactive”.
For the compound `CC(C)n1c(C=C[C@H](O)C[C@H](O)CC(=O)O)c(-c2ccc(F)cc2)c2ccccc21`, the values for the Potency in assay [1], in assay [2] and in assay [3] were 2.43 µM (active), 7.69 µM (active) and 21.7 µM (active), respectively.
Regarding `C#C[C@]1(O)CC[C@H]2[C@@H]3CCC4=Cc5oncc5C[C@]4(C)[C@H]3CC[C@@]21C`, the Potency entry in assay [4], in assay [2] and in assay [3] was “inactive” throughout.
`CS(=O)(=O)CCNCc1ccc(-c2ccc3ncnc(Nc4ccc(OCc5cccc(F)c5)c(Cl)c4)c3c2)o1`: the Potency was 0.432 µM (active) in assay [1], 0.137 µM (active) in assay [2] and 0.769 µM (active) in assay [3].
For the compound `CC1=C(/C=C/C(C)=C/C=C/C(C)=C/C(=O)Nc2ccc(O)cc2)C(C)(C)CCC1`, in assay [3], the Potency was 8.91 µM (active).
For the compound `CNS(=O)(=O)CCc1ccc2[nH]cc(C3CCN(C)CC3)c2c1`, the Potency entry in assay [4] and in assay [3] was “inactive” in each case.
Regarding `CCC(=O)C(CC(C)N(C)C)(c1ccccc1)c1ccccc1` (configuration not stated), the Potency result in assay [4], in assay [2], in assay [3] and in assay [5] was “inactive” throughout. Further, the Potency in assay [6] is 34.7 µM (active).
`O=C(C1CCCCC1)N1CC(=O)N2CCc3ccccc3C2C1` (configuration not stated): the Potency entry in assay [4], in assay [2] and in assay [3] was “inactive” throughout.
Turning to `COC(=O)C1=C(C)NC(C)=C(C(=O)OCC(C)C)C1c1ccccc1[N+](=O)[O-]` (configuration not stated), the Potency entry in assay [4], in assay [2] and in assay [3] was “inactive” throughout.
For the compound `O=C1c2cccc3c2[C@H](CCC3)CN1[C@@H]1CN2CCC1CC2`, the Potency result in assay [4], in assay [2] and in assay [3] was “inactive” in each case.
With `Nc1nc(=S)c2[nH]cnc2[nH]1`, the Potency in assay [1] was 17.2 µM (active).
As to `Nc1ccn([C@@H]2O[C@H](CO)[C@@H](O)C2(F)F)c(=O)n1`, the Potency result in assay [4] and in assay [3] was “inactive” throughout.
Turning to `Nc1nc(N)c2nc(-c3ccccc3)c(N)nc2n1`, the Potency result in assay [4] and in assay [3] was “inactive” throughout.
For `O=C1c2c(O)ccc(O)c2C(=O)c2c(NCCNCCO)ccc(NCCNCCO)c21`, the Potency in assay [1] was 685 nM (active) and 891 nM (active) and 1.78 µM (active); in assay [2], 1.37 µM (active) and 1.26 µM (active); in assay [3], 4.32 µM (active).
Turning to `Cc1ccc(-n2nc(C(C)(C)C)cc2NC(=O)Nc2ccc(OCCN3CCOCC3)c3ccccc23)cc1`, the Potency result in assay [4] and in assay [3] was “inactive” each time.
Take `Cc1ccc(S(=O)(=O)NC(=O)NN2CC3CCCC3C2)cc1` (configuration not stated): the Potency entry in assay [2] and in assay [3] was “inactive” in each case.
On to `CCN(CC)CCN1C(=O)CN=C(c2ccccc2F)c2cc(Cl)ccc21`, for which the Potency entry in assay [2], in assay [3], in assay [5] and in assay [6] was “inactive” throughout.
In the case of `CS(=O)c1ccc(-c2nc(-c3ccc(F)cc3)c(-c3ccncc3)[nH]2)cc1` (configuration not stated), the Potency result in assay [4], in assay [2] and in assay [3] was “inactive” in each case.
`CN(Cc1cnc2nc(N)nc(N)c2n1)c1ccc(C(=O)N[C@@H](CCC(=O)O)C(=O)O)cc1`: the Potency entry in assay [4], in assay [2] and in assay [3] was “inactive” throughout.
On to `Nc1nc2c(ncn2COC(CO)CO)c(=O)[nH]1`, for which the Potency result in assay [4] and in assay [3] was “inactive” in each case.
Consider `CC1(C)O[C@@H]2[C@@H](CO[C@@]3(COS(N)(=O)=O)OC(C)(C)O[C@@H]23)O1`, for which the Potency entry in assay [4], in assay [2] and in assay [3] was “inactive” each time.
`COc1cc(NCc2ccc3nc(N)nc(N)c3c2C)cc(OC)c1OC`: the Potency entry in assay [4] and in assay [3] was “inactive” throughout.
For the compound `CC(C)c1nc(CN(C)C(=O)N[C@H](C(=O)N[C@@H](Cc2ccccc2)C[C@H](O)[C@H](Cc2ccccc2)NC(=O)OCc2cncs2)C(C)C)cs1`, the Potency entry in assay [4], in assay [2] and in assay [3] was “inactive” in each case.
`CCC1=C[C@@H]2CN(C1)Cc1c([nH]c3ccccc13)[C@@](C(=O)OC)(c1cc3c(cc1OC)N(C)[C@H]1[C@@](O)(C(=O)OC)[C@H](OC(C)=O)[C@]4(CC)C=CCN5CC[C@]31[C@@H]54)C2`: the Potency result in assay [1], in assay [2] and in assay [3] was “inactive” throughout.
For `CC12CC3CC(C)(C1)CC(N)(C3)C2`, the Potency result in assay [4], in assay [2] and in assay [3] was “inactive” each time.
For the compound `CCc1c2c(nc3ccc(OC(=O)N4CCC(N5CCCCC5)CC4)cc13)-c1cc3c(c(=O)n1C2)COC(=O)[C@]3(O)CC`, the Potency was 4.32 µM (active) in assay [1] and 27.3 µM (active) in assay [3].
Take `NC1[C@H]2CN(c3nc4c(cc3F)c(=O)c(C(=O)O)cn4-c3ccc(F)cc3F)C[C@@H]12` (some centres not stated): the Potency result in assay [4] and in assay [3] was “inactive” throughout.
As to `C[C@@H]1[C@@H](C(=O)C[C@H]2O[C@@H]3O[C@]4(C)CC[C@@H]5[C@H](C)CC[C@@H]([C@H]2C)[C@@]35OO4)O[C@@H]2O[C@]3(C)CC[C@H]4[C@H](C)CC[C@@H]1[C@@]24OO3`, the Potency entry in assay [1] was “inactive”. For the same compound, the Potency in assay [2] was 21.7 µM (active).
On to `Cc1nc(Nc2ncc(C(=O)Nc3c(C)cccc3Cl)s2)cc(N2CCN(CCO)CC2)n1`, for which the Potency result in assay [2] and in assay [3] was “inactive” each time.
